According to ChEMBL document CHEMBL3433997, “St. Jude Leishmania screening dataset” (2016):

What was measured:
Assay type in all cases: functional
[1] = target: Solute carrier family 2, facilitated glucose transporter member 1 (Homo sapiens) (UniProt P11166); assay: ST_JUDE_LEISH: Cytotoxicity at 2uM final concentration against transgenic Leishmania Mexicana promastigotes LmGLUT1 that are glucose transport deficient and complemented with the human glucose transporter GLUT1. Activity is measured by DNA content using SYBR green in vitro
Solute carrier family 2, facilitated glucose transporter member 1 (Homo sapiens), sequence (P11166 whole entry): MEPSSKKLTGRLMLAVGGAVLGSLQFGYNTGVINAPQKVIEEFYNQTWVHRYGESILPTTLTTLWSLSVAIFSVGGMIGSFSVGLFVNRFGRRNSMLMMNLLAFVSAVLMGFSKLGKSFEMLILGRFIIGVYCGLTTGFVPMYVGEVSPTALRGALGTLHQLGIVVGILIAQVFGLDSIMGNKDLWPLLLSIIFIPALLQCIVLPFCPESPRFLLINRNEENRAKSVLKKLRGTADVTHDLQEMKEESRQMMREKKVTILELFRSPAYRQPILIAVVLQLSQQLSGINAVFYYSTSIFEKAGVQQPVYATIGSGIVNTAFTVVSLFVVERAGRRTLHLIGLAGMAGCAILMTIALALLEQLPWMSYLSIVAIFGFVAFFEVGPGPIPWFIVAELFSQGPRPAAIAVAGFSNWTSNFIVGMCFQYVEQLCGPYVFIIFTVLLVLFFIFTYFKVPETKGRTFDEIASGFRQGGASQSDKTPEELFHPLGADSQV

[2] = target: Hexose transporter 1 (Plasmodium falciparum) (UniProt O97467); assay: ST_JUDE_LEISH: Cytotoxicity at 2uM final concentration against transgenic Leishmania Mexicana promastigotes LmPfHT that are glucose transport deficient and complemented with the Plasmodium falciparum hexose transporter. Activity is measured by DNA content using SYBR green in vitro
[3] = target: Glucose transporter (Leishmania mexicana) (UniProt O61059); assay: ST_JUDE_LEISH: Cytotoxicity at 2uM final concentration against transgenic Leishmania Mexicana promastigotes LmGT2 that are glucose transport deficient and complemented with the L. Mexicana glucose transporter 2. Activity is measured by DNA content using SYBR green in vitro

SMILES	inhibition [1] [%]	inhibition [2] [%]	inhibition [3] [%]
CC(C)(CNC(=O)/C=C/c1ccc(C(F)(F)F)cc1)CNc1cc(=O)c2ccccc2[nH]1	1.07	-1.76	1.66
CC(=O)c1ccc(-c2cccc3c(CC(=O)Nc4ccc5nccc(N6CCN(C)CC6)c5c4)cccc23)cc1	0.38	1.03	-1.81
Cc1cc2nc(-c3ccc(/C=C/C(=O)NCCCc4ccccc4)cc3)[nH]c2cc1C	4.43	2.87	1.65
Cc1cc(C)cc(OCC(O)CN(Cc2cc(Cl)cc(Cl)c2)C(=O)Nc2ccccc2Cl)c1 (stereo not given)	2.01	1.42	-7.19
Cc1cc(C(=O)CN2C(=O)NC3(CCOc4ccccc43)C2=O)c(C)n1Cc1ccc(F)cc1 (stereo not given)	3.91	2.31	1.1
CC1(C)N=C(N)N=C(Nc2ccc(Cl)cc2)N1	14.5	14.3	11.4
CC(=O)Nc1cccc(C(=O)Nc2nc3ccc(-c4cc(=O)[nH]c(Nc5ccccc5Cl)n4)cc3[nH]2)c1	4.21	2.23	5.36
CCc1cc(NC(=O)Nc2ccnc3ccccc23)ccc1OC	19	17.9	11.6
c1ccc(Oc2ccc(Nc3ccnc4cc(-c5csc(CNCCN6CCOCC6)n5)ccc34)cc2)cc1	-1.32	1.23	-0.68
O=C(N[C@H]1CCN(Cc2ccc(OC3CCN(Cc4ccccc4)CC3)c(Br)c2)C1)c1ccc(Cl)c(Cl)c1	-0.92	2.97	0.77
